Assay outcomes from PubChem.
CYP2C9 act: human CYP2C9 activators, primary screen, biochemical, luminescence | recombinant CYP2C9, luciferin-H conversion; stronger effect = higher value; factor 1 = untreated enzyme, 0 = blocked | activation factor at 5 µM | actives 1.4% (n = 96,000) | AID 1024, 2008;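 active means activation factor of 2 or more for CYP2C9 at a 5 µM dose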;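 further: 0 = sulfaphenazole-blocked wells and 1 = vehicle-only wells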
CYP2C9 inhib: blockers of cytochrome P450 2C9 activity – biochemical, luminescence, ADME assay, primary screen. P11712. CYP2C9 Supersomes, luciferin-H conversion. inhibition, % at 5 µM. actives 20% (n = 96,000);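 active means blocking of liver enzyme CYP2C9 beyond about 50% at 5 µM, limit read from the data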
CYP2C19 inhib: blockers of cytochrome P450 2C19 activity – biochemical, luminescence, ADME assay, primary screen | P33261 | CYP2C19 Supersomes, luciferin-H EGE luminescence, 30 min | inhibition, % at 5 µM | actives 21% (n = 96,000);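 active means CYP2C19 inhibition above a set limit at 5 µM in the primary screen, cut at about 50% in these data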;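 further: plate controls were negative control wells for no effect and 2.5 mM tranylcypromine positive control for full effect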
Target sequence (P33261 whole entry, looked up): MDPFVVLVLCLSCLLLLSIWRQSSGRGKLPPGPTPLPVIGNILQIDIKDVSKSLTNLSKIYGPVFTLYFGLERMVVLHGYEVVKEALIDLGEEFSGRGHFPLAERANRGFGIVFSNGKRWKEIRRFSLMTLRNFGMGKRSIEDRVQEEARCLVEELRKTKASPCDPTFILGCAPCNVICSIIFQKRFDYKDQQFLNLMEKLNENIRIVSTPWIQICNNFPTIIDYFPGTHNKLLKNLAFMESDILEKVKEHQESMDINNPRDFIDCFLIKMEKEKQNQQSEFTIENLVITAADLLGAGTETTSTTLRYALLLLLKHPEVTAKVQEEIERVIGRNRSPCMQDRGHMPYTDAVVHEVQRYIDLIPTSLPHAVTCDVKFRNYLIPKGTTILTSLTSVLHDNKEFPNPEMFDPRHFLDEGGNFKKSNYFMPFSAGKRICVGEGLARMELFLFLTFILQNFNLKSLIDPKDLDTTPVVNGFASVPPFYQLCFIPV
CYP2C19 act: human CYP2C19 activators, primary screen, biochemical, luminescence; Cytochrome P450 2C19 (Homo sapiens), P33261; recombinant CYP2C19, luciferin-H EGE luminescence; stronger effect = higher value; 0 = fully inhibited enzyme, 1 = untreated enzyme; activation factor at 5 µM; 96,000 tested, under 10 active; AID 1025, 2008;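 active means activation factor of at least 2 at 5 µM in the primary screen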;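 further: 0 = wells with 2.5 mM tranylcypromine and 1 = vehicle-only wells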
An asterisk follows results filed as active. Only some compounds are listed: those with a hit (about 31% of all), similar ones and a draw of the others.

SMILES | CYP2C9 act | CYP2C9 inhib | CYP2C19 inhib | CYP2C19 act
O=C(Cn1nnc(-c2ccncc2)n1)Nc1ccc2c(c1)CCC2 | 0.2 | 75* | 91* | 0.1
Cc1cc(Oc2ccc(Cl)cc2)nc(-c2ccccc2O)n1 | 0.7 | 28 | 41 | 0.6
CSc1ccccc1C(=O)NCCc1ccc(S(=O)(=O)N2CCCCC2)cc1 | 0.6 | 38 | -8 | 1.1
CC(C)C1(C)C(=O)N=C2c3ccccc3C(=O)N21 (stereo not drawn) | 1 | 2 | 33 | 0.7
O=C(CCn1c(=O)c2ccccc2n(CC(=O)NC2CCCC2)c1=O)NCCc1ccc(Cl)cc1 | 0.3 | 69* | 55* | 0.5
OCCN1CCN(CC#CCn2c3ccccc3c3ccccc32)CC1 | 1.9 | -94 | 28 | 0.7
Clc1ccc(-c2nnc(C34CC5CC(CC(C5)C3)C4)o2)cn1 | 1 | 1 | 6 | 0.9
COC(=O)c1ccc(CSc2nnc(SCc3ccc(C(=O)OC)o3)s2)o1 | 0.4 | 59* | 34 | 0.7
O=C(COc1ccc(Cl)cc1Cl)Nc1ccccn1 | 0.2 | 78* | 70* | 0.3
COc1cccc(N(CC(=O)Nc2ccc3c(c2)OCO3)S(=O)(=O)c2ccccc2)c1 | 0.3 | 71* | 7 | 0.9
CC(C)(C)n1nnnc1C(c1cccc(C#N)c1)N1CCCc2ccccc21 (stereo not drawn) | 0.1 | 94* | 91* | 0.1
CCCC(=O)OCCNC(=O)c1cc2ccccc2oc1=O | 1 | 4 | 23 | 0.8
O=C(Nc1nccs1)c1cc(S(=O)(=O)N2CCOCC2)ccc1Cl | 1 | 5 | 6 | 0.9
Cc1c(NC(=O)c2c(F)c(F)c(F)c(F)c2F)c(=O)n(-c2ccccc2)n1C | 0.6 | 45 | 45 | 0.6
CCN(CC)c1ccc2cc(C(=O)Nc3ccc(-n4cnnn4)c(OC)c3)c(=O)oc2c1 | 1 | 4 | -2 | 1
O=C(c1ccccc1[N+](=O)[O-])N1CCC(Cc2ccccc2)CC1 | 0.4 | 60* | 66* | 0.3
Cc1nn(CC(O)Cn2cnc3c2c(=O)n(C)c(=O)n3C)c(C)c1Br (stereo not drawn) | 1 | 2 | 3 | 1
CCCCn1c(NC(=O)c2ccccc2)nc2ccccc21 | 0.3 | 73* | 61* | 0.4
CC12CC(NC(=O)N1CCc1ccccc1)c1ccccc1O2 (stereo not drawn) | 0.7 | 29 | 79* | 0.2
O=C1CSC(c2cn(-c3ccccc3)nc2-c2cc3ccccc3o2)N1Cc1ccccc1 (stereo not drawn) | 0.1 | 89* | 54* | 0.5
CC1c2nc3ccccc3n2C(CC(=O)NCc2ccccn2)C(=O)N1Cc1ccccc1 (stereo not drawn) | 0.9 | 7 | 80* | 0.2
COc1cc(NC(=O)Cc2nn(C)c(=O)c3ccccc23)cc(OC)c1 | 0.1 | 86* | 35 | 0.7
CCOC(=O)Cc1csc(NC(=O)CSc2nnc(-c3ccc(C)cc3)o2)n1 | 0.2 | 84* | 38 | 0.6
COC(=O)c1ccccc1NC(=O)c1ccc(-c2cccc(Cl)c2)o1 | 0.9 | 6 | 8 | 0.9
COc1ccc(NCCNc2ccc(OC)cc2)cc1 | 0.9 | 12 | 56* | 0.4
SMILES | CYP2C9 act | CYP2C9 inhib | CYP2C19 inhib | CYP2C19 act
CCOc1cc(C=O)ccc1OCCSc1ccc(C)cc1 | 0.3 | 70* | 77* | 0.2
C=CCSc1nc2c(cc1C#N)CCC2 | 0.9 | 9 | 40 | 0.6
CN(C)c1ccc(-c2nnn(CC(=O)N3c4ccccc4CCc4ccccc43)n2)cc1 | 0.2 | 77* | 71* | 0.3
CCC(=O)Nc1ccc(C(=O)Cn2nc(C(=O)O)c3ccccc3c2=O)cc1 | 0.7 | 31 | 25 | 0.8
O=C(COc1ccc(Cl)cc1)N(Cc1ccccc1)c1ccccn1 | 0.5 | 55* | 98* | 0
Cc1nc2ccccc2c(=O)n1NC(=O)COc1ccccc1 | 0.5 | 47 | 6 | 0.9
CC(C)(C)NC(=O)NC(=O)CSc1nnc(-c2ccccc2F)n1N | 0.9 | 6 | 3 | 1
CCc1nc2cc(Cl)c(Cl)cc2[nH]1 | 0.8 | 25 | 59* | 0.4
CCC(C)c1ccc(OCCn2cc(/C=N/NC(=O)CSc3nnc(C)s3)c3ccccc32)cc1 (stereo not drawn) | 0.8 | 16 | 12 | 0.9
COc1ccccc1CC(=O)Nc1ccc(-c2noc(COc3ccc(Br)cc3)n2)cc1 | 1 | 3 | 1 | 1
Cc1ccccc1N(CC(=O)Nc1ccc(F)cc1)S(C)(=O)=O | 0.6 | 45 | 89* | 0.1
CCC1(C)Cc2c(sc3c2c(=O)n(C)c2nnc(SCCc4ccccc4)n32)CO1 (stereo not drawn) | 1.1 | -6 | -5 | 1.1
CC1(c2ccc3noc(-c4ccc(F)cc4)c3c2)OCCO1 | 0.9 | 14 | 69* | 0.3
Cc1nnc(SC(C)C(=O)N2CCc3ccccc32)s1 (stereo not drawn) | 0.7 | 34 | 78* | 0.2
CCOC(=O)c1ccc(NC(=O)CC2SCCNC2=O)cc1 (stereo not drawn) | 1.2 | -20 | 3 | 1
COc1cc(OC)cc(C(=O)N2CCC(n3c(C)nc4cc(F)ccc43)CC2)c1 | 0.3 | 67* | 15 | 0.9
O=C(Cc1ccccc1)Nc1nc(-c2cccs2)cs1 | 0.6 | 44 | 49 | 0.5
COc1ccc(C2(C(=O)NCc3ccco3)CCCC2)cc1OC | 1 | -3 | 23 | 0.8
COc1cc([N+](=O)[O-])cc(CN2CCCCC2)c1O | 0.9 | 9 | 0 | 1
CCCc1nnc(NC(=O)Cn2c(=O)oc3cc(Br)ccc32)s1 | 0.3 | 68* | 24 | 0.8
Clc1ccc(-c2noc(CSc3nnc(-c4ccncc4)n3-c3ccccc3)n2)cc1 | 0.3 | 72* | 66* | 0.3
CCCS(=O)(=O)Nc1cc(C(F)(F)F)ccc1OCCOC | 0.8 | 15 | 50* | 0.5
CNC(=O)N(C1=NCC(C)S1)c1ccc(F)cc1F (stereo not drawn) | 0.7 | 26 | 62* | 0.4
Cc1cc(C)cc(N(CC(=O)N2CCn3c2nc2ccccc23)S(=O)(=O)c2c(C)noc2C)c1 | 0.5 | 48 | 24 | 0.8
O=C(Cc1ccccc1)N[C@H](c1ccccc1)P(=O)(O)CO | 1 | -4 | -6 | 1.1
CC1(C)c2ssc(=S)c2-c2ccccc2N1C(=O)CSC1=NCCS1 | 0.7 | 31 | 52* | 0.5
COc1cccc(NS(=O)(=O)c2ccc(Br)s2)c1 | 0.2 | 84* | 100* | 0
COc1ccc(NC(=O)C(=O)NNC(=O)c2cccs2)c(OC)c1 | 1 | 0 | 9 | 0.9
